We go through 14 molecules from PubChem BioAssay (NCI).

Molecules are shown by their SMILES. About 83,000 compounds went through this panel and 20% of them were active in at least one assay; those are over-represented in the sample as a whole.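 Values shown are percent growth following 48 h exposure of cells in 96-well plates to a single concentration of compound; below 10 was considered active.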 Values without a mark were called inactive. The source made the active and inactive calls.

What all share (assay): NCI-60 one-dose screen, 48 h (100 = growth as untreated, 0 = no growth, -100 = all killed)
In one experiment the test system is SR leukemia. The settings on record: 10 µM unless noted.
Another experiment has as its system OVCAR-8 ovarian. As to conditions: 10 µM unless noted.
The test system of another experiment is OVCAR-5 ovarian. As to conditions: 10 µM unless noted.
The test system of a further experiment is OVCAR-4 ovarian. The settings on record: 10 µM unless noted.
A further experiment has as its system SK-OV-3 ovarian. The settings on record: 10 µM.
In a further experiment the test system is IGROV1 ovarian. As to conditions: 10 µM unless noted.
The subject of another experiment is OVCAR-3 ovarian. As to conditions: 10 µM unless noted.
A further experiment relates to HS 578T breast. As to conditions: 10 µM unless noted.
For the next experiment, the system named is NCI/ADR-RES ovarian. As to conditions: 10 µM unless noted.

As for `COC(=O)[C@@H]1CCCN1C(=O)[C@@H]1CCCN1C(=O)[C@@H](Cc1c[nH]c2ccccc12)NC(=S)Nc1cc(C(F)(F)F)cc(C(F)(F)F)c1`, the growth in the experiment on SR leukemia was -17.5% (active); in the experiment with OVCAR-8 ovarian, 67.6%; in the experiment with OVCAR-5 ovarian, 91%; in the experiment with OVCAR-4 ovarian, 42%; with SK-OV-3 ovarian, 90.9%; in the experiment on IGROV1 ovarian, 36%. Also, the growth is 44.1% in the experiment on OVCAR-3 ovarian, 59.2% with HS 578T breast and 99.8% in the experiment on NCI/ADR-RES ovarian.
In the case of `O=C1C(Br)=C(c2ccccc2)C(=O)C(Br)=C1c1ccccc1`, the growth with SR leukemia was 71.1%; with OVCAR-8 ovarian, 91.9%; with OVCAR-5 ovarian, 96.7%; in the experiment with OVCAR-4 ovarian, 90%; in the experiment with SK-OV-3 ovarian, 95.4%; in the experiment on IGROV1 ovarian, 105%. The growth was 110% in the experiment on OVCAR-3 ovarian, 97.2% in the experiment on HS 578T breast and 103% with NCI/ADR-RES ovarian.
For `O=C1CCC(N2Cc3c(C#CCCCNC(=O)c4cc5c(o4)C(=O)c4ccccc4C5=O)cccc3C2=O)C(=O)N1` (stereo not given), the growth with SR leukemia is 12.1%; in the experiment with OVCAR-8 ovarian it was 4.59% (active); in the experiment on OVCAR-5 ovarian, 20.2%; with OVCAR-4 ovarian, -98.5% (active); in the experiment on IGROV1 ovarian it was -5.62% (active); with OVCAR-3 ovarian, -37.3% (active). The growth with HS 578T breast is -32.8% (active).
In the case of `C=C(C)CCCC(C)CC#N` (stereo not given), the growth with SR leukemia was 90.8%; in the experiment with OVCAR-8 ovarian it was 106%; in the experiment on OVCAR-5 ovarian, 103%; in the experiment on OVCAR-4 ovarian, 105%; in the experiment with SK-OV-3 ovarian, 103%; in the experiment on IGROV1 ovarian, 107%. For the same molecule, the growth in the experiment on OVCAR-3 ovarian was 99.8%; in the experiment with HS 578T breast it was 110%; in the experiment on NCI/ADR-RES ovarian, 107%.
Regarding `Cc1c(C(=O)Nc2nc(-c3ccccc3)cs2)nnn1-c1cccc2ccccc12`, the growth in the experiment with SR leukemia is 29.2% [50 µM]; in the experiment with OVCAR-8 ovarian it was 50.9% [50 µM]; in the experiment with OVCAR-5 ovarian it was 86.8% [50 µM]; with OVCAR-4 ovarian, 23.7% [50 µM]; with IGROV1 ovarian, 69.9% [50 µM]; with OVCAR-3 ovarian, 71.8% [50 µM]. Besides, the growth was 79.5% [50 µM] in the experiment with HS 578T breast and 65.1% [50 µM] with NCI/ADR-RES ovarian.
Turning to `COC1(OC)C2(Cl)C=C(c3ccccc3)C1(Cl)C(Cl)=C2Cl` (stereo not given), the growth in the experiment on SR leukemia was 83.9%; in the experiment with OVCAR-8 ovarian it was 93.8%; in the experiment with OVCAR-5 ovarian it was 101%; in the experiment with OVCAR-4 ovarian, 88.6%; in the experiment with SK-OV-3 ovarian, 90.3%; with IGROV1 ovarian it was 90%. Besides, the growth in the experiment with HS 578T breast was 116%; with NCI/ADR-RES ovarian it was 98.9%.
With `COc1ccc(Nc2[nH]n(C3=Nc4ccccc4Sc4ccccc43)c(=O)c2C#N)cc1`, the growth with SR leukemia is 70.8%; in the experiment with OVCAR-8 ovarian, 40.2%; with OVCAR-5 ovarian, 102%; in the experiment on OVCAR-4 ovarian, 47.5%; in the experiment with SK-OV-3 ovarian, 53.5%; in the experiment with IGROV1 ovarian, 55.1%. For the same molecule, the growth is 52.4% with OVCAR-3 ovarian and 45.2% in the experiment with NCI/ADR-RES ovarian.
Consider `COc1cc(Cn2cc(F)c(=O)[nH]c2=O)cc(OC)c1`, for which the growth in the experiment with SR leukemia was 103% [50 µM]; in the experiment on OVCAR-8 ovarian it was 101% [50 µM]; in the experiment with OVCAR-5 ovarian, 101% [50 µM]; in the experiment with OVCAR-4 ovarian, 108% [50 µM]; in the experiment on IGROV1 ovarian, 106% [50 µM]; in the experiment on OVCAR-3 ovarian, 126% [50 µM]. The results for the growth in the experiment on HS 578T breast and with NCI/ADR-RES ovarian were 96.7% [50 µM] and 112% [50 µM], respectively.
As for `O=c1c2c(=NCCN3CCCC3)cc3c(=O)n(CCCN4CCOCC4)c(=O)c4c(-c5ccc(CN6CCCC6)cc5)cc(c(O)n1CCCN1CCOCC1)c2c4-3`, the growth in the experiment with SR leukemia is 3.49% (active); with OVCAR-8 ovarian, -10.7% (active); in the experiment on OVCAR-5 ovarian, -34.6% (active); in the experiment on OVCAR-4 ovarian it was -50.7% (active); in the experiment with IGROV1 ovarian, -25.4% (active); in the experiment on OVCAR-3 ovarian it was -22.5% (active). In addition, the growth with HS 578T breast was -26.3% (active).
`COc1ccc(/C=N/NC(=O)c2cnn(CC(O)Cc3ccccc3)c2N)cc1OC1CCCC1` (stereo not given): the growth with SR leukemia was 88.7%; with OVCAR-8 ovarian, 78.6%; in the experiment with OVCAR-5 ovarian, 102%; with OVCAR-4 ovarian, 75.8%; in the experiment on IGROV1 ovarian, 105%; with OVCAR-3 ovarian, 102%. Further, the figures for the growth in the experiment with HS 578T breast and in the experiment with NCI/ADR-RES ovarian were 79% and 88.3%, respectively.
For the molecule `COc1ccc(OC)c2ncccc12`, the growth in the experiment with SR leukemia is 99%; with OVCAR-8 ovarian, 103%; in the experiment on OVCAR-5 ovarian, 107%; in the experiment with OVCAR-4 ovarian it was 102%; in the experiment on SK-OV-3 ovarian it was 96.7%; in the experiment with IGROV1 ovarian it was 106%. The growth is 110% in the experiment on OVCAR-3 ovarian, 107% in the experiment on HS 578T breast and 100% with NCI/ADR-RES ovarian.
Turning to `N#C/C(=C\c1ccc[nH]1)c1cc2ccccc2[nH]1`, the growth was 68.3% in the experiment with SR leukemia; 74.9% in the experiment with OVCAR-8 ovarian; 82.4% in the experiment on OVCAR-5 ovarian; 24.1% with OVCAR-4 ovarian; 59.2% in the experiment on IGROV1 ovarian; 81.1% in the experiment with OVCAR-3 ovarian. Also, the values for the growth with HS 578T breast and in the experiment with NCI/ADR-RES ovarian were 87.5% and 76.9%, respectively.
Consider `CCOC(=O)c1sc(NC(=O)CN2CCC(Cc3ccccc3)CC2)nc1C`, for which the growth in the experiment with SR leukemia is 83.7%; in the experiment with OVCAR-8 ovarian, 110%; with OVCAR-5 ovarian, 103%; with OVCAR-4 ovarian, 98.6%; with SK-OV-3 ovarian, 102%; in the experiment on IGROV1 ovarian, 87.6%. In addition, the growth is 108% in the experiment with OVCAR-3 ovarian, 83.4% in the experiment on HS 578T breast and 94.1% with NCI/ADR-RES ovarian.
Turning to `CCN(CC)c1ccc(/C=C(\C#N)c2cc3ccccc3[nH]2)cc1`, the growth in the experiment on SR leukemia is 24.6%; with OVCAR-8 ovarian it was 63.4%; in the experiment with OVCAR-5 ovarian it was 72.4%; in the experiment with OVCAR-4 ovarian it was 68.2%; in the experiment with IGROV1 ovarian, 65.1%; with OVCAR-3 ovarian, 20.9%. The growth in the experiment on HS 578T breast was 58.3%; in the experiment on NCI/ADR-RES ovarian, 35.4%.
